Measurements taken from PubChem BioAssay (NCI).
The panel holds about 83,000 compounds, 20% with a hit somewhere; the sample as a whole holds those more often.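 Values shown are percent growth following 48 h exposure of cells in 96-well plates to a single concentration of compound; below 10 was considered active.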 A number with no mark means an inactive call. Active and inactive are the calls of the source.

Assays:
Test in all cases: NCI-60 one-dose screen, 48 h (100 = growth as untreated, 0 = no growth, -100 = all killed)
Details in all cases: 10 µM unless noted
NCI-H23 lung = test system: NCI-H23 lung
NCI-H226 lung = test system: NCI-H226 lung
NCI-H322M lung = test system: NCI-H322M lung
HOP-62 NSCLC = test system: HOP-62 NSCLC
NCI-H460 lung = test system: NCI-H460 lung
NCI-H522 lung = test system: NCI-H522 lung
A549/ATCC NSCLC = test system: A549/ATCC NSCLC
786-0 renal = test system: 786-0 renal
COLO 205 colon = test system: COLO 205 colon
DU-145 prostate = test system: DU-145 prostate
K-562 leukemia = test system: K-562 leukemia
MALME-3M melanoma = test system: MALME-3M melanoma
MDA-MB-231 breast = test system: MDA-MB-231 breast
RXF 393 renal = test system: RXF 393 renal
SF-268 CNS = test system: SF-268 CNS
SF-295 CNS = test system: SF-295 CNS
SF-539 CNS = test system: SF-539 CNS
UACC-257 melanoma = test system: UACC-257 melanoma
M14 melanoma = test system: M14 melanoma

Structure (SMILES)	growth (NCI-H23 lung)	growth (NCI-H226 lung)	growth (NCI-H322M lung)	growth (HOP-62 NSCLC)	growth (NCI-H460 lung)	growth (NCI-H522 lung)	growth (A549/ATCC NSCLC)	growth (786-0 renal)	growth (COLO 205 colon)	growth (DU-145 prostate)	growth (K-562 leukemia)	growth (MALME-3M melanoma)	growth (MDA-MB-231 breast)	growth (RXF 393 renal)	growth (SF-268 CNS)	growth (SF-295 CNS)	growth (SF-539 CNS)	growth (UACC-257 melanoma)	growth (M14 melanoma)
COc1ccc(C2c3cccn3-c3ccccc3N2C(C)=O)cc1 (stereo not drawn)	99.3%	97.3%	82.6%	88.8%	97.4%	122%	110%	106%	100%	108%	42%	93%	103%	99.2%	95.8%	98.7%	108%	109%	96.2%
CCOC(=O)C(Cc1ccccc1)n1c(O)c(/C=N/c2ncc(Cc3ccc(Cl)cc3Cl)s2)sc1=S (stereo not drawn)	11%	15.5%	15.7%	8.75% (active)	2.04% (active)	-23.2% (active)	4.36% (active)	17.9%	-87% (active)	26.2%	2.17% (active)	-9.77% (active)	-18.2% (active)	2.54% (active)	24.4%	-4.55% (active)	15%	-17.9% (active)	10.8%
FC(F)(F)c1nn[nH]n1	96.6%	94.8%	111%	125%	117%	102%	94.1%	107%	122%	99.5%	113%	100%	116%	104%	94.5%	106%	106%	110%	112%
Clc1ccc(Cl)c(N=Cc2ccc3c(c2)OCO3)c1	99.2%	103%	108%	101%	116%	88.7%	96.9%	110%	109%	120%	103%	111%	124%	111%	105%	106%	116%	103%	102%
COc1cnc2c(c1)C(=O)c1c-2n(CCCN2CCCC2)c(=O)c2cc(Cl)ccc12	32.5%	6.56% (active)	46.6%	16.2%	-12.9% (active)	4.02% (active)	25.3%	-73.1% (active)	10.4%	36%	-72% (active)	70.3%	62.4%	30%	39.2%	23%	4.9% (active)	63.6%	37.3%
C(=Nc1ccc(-c2ccc(N=Cc3ccccc3)cc2)cc1)c1ccccc1	101%	97.4%	103%	101%	116%	70%	93.8%	104%	117%	118%	95.4%	94.6%	88.2%	113%	105%	99.2%	107%	109%	104%
c1cc2c(cc1-c1cnc3nonc3n1)OCO2	99.3%	93.4%	103%	83.5%	100%	55.9%	97.4%	109%	91.2%	103%	59.3%	98.6%	75.1%	122%	82.9%	101%	73.2%	93%	101%
CC(=O)c1ccc(Br)c([N+](=O)[O-])c1	106%	112%	107%	109%	109%	27.6%	100%	95.4%	127%	113%	89.7%	98.6%	117%	113%	117%	96.9%	107%	111%	97.2%
COc1cc(OC)c(Cl)cc1N	105%	108%	110%	104%	103%	94.8%	105%	111%	115%	114%	95.5%	134%	94.8%	110%	104%	135%	95.4%	111%	115%
S=C(Nc1ccc(Cl)cc1)Nc1ccc(Cl)cc1 (tested in a mixture with another compound)	1.65% (active)	16.4%	4.59% (active)	6.8% (active)	-17.4% (active)	-27.9% (active)	1.68% (active)	22.1%	-95.7% (active)	22.2%	12.1%	-7.85% (active)	-58.7% (active)	9.51% (active)	23%	-6.55% (active)	19.1%	-14.7% (active)	19%
O=C(Nc1cccc(C2=NCCN2)c1)c1ccc(N=Nc2ccc(C(=O)Nc3cccc(C4=NCCN4)c3)cc2)cc1	44.3%	81.5%	64.7%	42.3%	41.9%	36.2%	33.9%	69.2%	64.5%	59.1%	51.8%	29.7%	73.1%	105%	54.2%	82.4%	74%	55.4%	64.9%
Cc1nc(N)nc2c1CCC(Nc1ccccc1)S2 (stereo not drawn)	104%	99.1%	101%	112%	109%	91%	97.6%	103%	107%	106%	93.4%	96.3%	106%	107%	94.7%	104%	96.7%	101%	108%
O/N=C1\c2ccccc2-c2ccc(Br)cc21	96.1%	103%	101%	113%	106%	95.8%	97.4%	98.6%	136%	110%	98.7%	103%	107%	116%	102%	99.2%	97.8%	106%	129%
CN1C(=O)C(C2=NNC(c3ccccc3C(=O)O)C2)C(=O)N(C)C1=O (stereo not drawn)	106%	99.8%	87.8%	98.3%	106%	83.7%	98.6%	101%	108%	113%	94.1%	111%	109%	106%	98.8%	101%	108%	97.1%	103%
Cn1cnc([N+](=O)[O-])c1S(=O)(=O)Oc1ccccc1	101%	91.6%	109%	96.1%	105%	-75.7% (active)	106%	95.2%	-16.9% (active)	70.4%	31.8%	-60.9% (active)	99.4%	74.1%	101%	110%	93.8%	90.9%	53.1%
O=C(Nc1ccc(-n2ccc3c(NC(=O)c4ccccc4)nccc32)cc1)c1ccc(N2CCOCC2)c(C(F)(F)F)c1	37.4%	43.1%	48.6%	21.1%	3.48% (active)	29.9%	6.91% (active)	-26.3% (active)	16.6%	38.9%	17.4%	55.5%	52.5%	-66.5% (active)	37%	-7.34% (active)	22.6%	55%	29.1%
O=C1Nc2ccccc2/C1=C\c1nc(C2CCN(S(=O)(=O)c3ccc(F)cc3)CC2)n2ccccc12	42%	41.2%	55.5%	47.8%	65%	16.5%	68.1%	-3.81% (active)	79.1%	57.1%	56.9%	3.9% (active)	32.8%	16.6%	14.2%	46.5%	27.4%	72%	61.5%
